Laboratory results reported in the supplement of paper PMC10849652.
The full data set covers some 7,900 targets. This sample favours those with a hit. About 0.6% of all pairs of compound and target were hits. A number with no mark means an inactive call.

Key:
Experiment in all cases: log2 fold change, soluble protein after heating vs DMSO (PISA); higher = thermal stabilisation; K562 cells, 10 uM, 30 min; active = over 0.2 and 3.5 SD of the protein, either way, in both replicates (recomputed)
[1] = compound: CC1=C(C=C(C=C1)NC(=O)C2=CC(=CC=C2)C(C)(C)C#N)NC3=CC4=C(C=C3)N=CN(C4=O)C
Method in brief: (§1)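 Aliquots of K562 cells (2×10^6 cells/mL) treated with 10 μM compound for 30 min were heated for 3 min over 48°C-58°C. After pooling and extraction in PBS with 0.5% NP-40 at 4°C, soluble protein from a 21,000xg, 90 min spin was quantified by TMTpro 16plex LC-MS/MS with channel sums equalised. Thermal stability is expressed against control samples, from duplicates, as a log2 fold change.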

[2] = compound: CC1=C(C=C(C=C1)NC(=O)C2=CC(=CC=C2)N(C)C)NC(=O)C3=CC=C(C=C3)O
Method in brief: as §1

[3] = compound: CC1=CC=C(C=C1)SC2=C3C=C(SC3=CN=C2)C(=O)N
Method in brief: as §1

[4] = compound: CCCCN(Cc1ccc(C(=O)NO)cc1)C(=O)Nc1ccccc1 [Nexturastat A]
Method in brief: as §1

[5] = compound: CCCS(=O)(=O)Nc1ccc(F)c(C(=O)c2c[nH]c3ncc(-c4ccc(Cl)cc4)cc23)c1F [vemurafenib]
Method in brief: as §1

[6] = compound: CCCS(=O)(=O)Nc1ccc(F)c(C(=O)c2c[nH]c3ncc(Cl)cc23)c1F
Method in brief: as §1

[7] = compound: CCCc1cc(C)[nH]c(=O)c1CNC(=O)c1cc(-c2ccnc(N3CCN(C)CC3)c2)cc2c1cnn2C(C)C
Method in brief: as §1

[8] = compound: CCN(CC)Cc1ccc2cc(COC(=O)Nc3ccc(C(=O)NO)cc3)ccc2c1 [givinostat]
Method in brief: as §1

[9] = compound: CCN(CCCOc1ccc2c(Nc3cc(CC(=O)Nc4cccc(F)c4)[nH]n3)ncnc2c1)CCOP(=O)(O)O [barasertib]
Method in brief: as §1

[10] = compound: CC1=NC(=CC=C1)C2=C(N=C(N2)C(C)(C)C)C3=CC4=NC=CN=C4C=C3
Method in brief: as §1

GPD1 (UniProt P21695)
UniProt P21695, sequence (P21695 whole entry, looked up): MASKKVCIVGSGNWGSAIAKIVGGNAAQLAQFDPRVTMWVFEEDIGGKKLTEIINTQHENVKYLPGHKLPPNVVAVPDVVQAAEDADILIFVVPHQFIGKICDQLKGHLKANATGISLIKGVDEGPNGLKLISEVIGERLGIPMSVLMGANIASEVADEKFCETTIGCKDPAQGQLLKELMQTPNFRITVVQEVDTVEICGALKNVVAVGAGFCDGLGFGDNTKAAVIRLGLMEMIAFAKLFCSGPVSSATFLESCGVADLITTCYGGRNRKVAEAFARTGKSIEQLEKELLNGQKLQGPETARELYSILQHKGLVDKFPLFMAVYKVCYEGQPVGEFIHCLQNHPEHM
log2 fold change [1]: 0.011
log2 fold change [2]: -0.046
log2 fold change [3]: 0.021
log2 fold change [4]: 0.653 (active)
log2 fold change [5]: 0.02
log2 fold change [6]: -0.042
log2 fold change [7]: -0.34
log2 fold change [8]: 0.514
log2 fold change [9]: 0.062

FAT2 (UniProt Q9NYQ8)
log2 fold change [2]: -0.035
log2 fold change [3]: -0.113
log2 fold change [10]: -0.114
log2 fold change [4]: 0.456
log2 fold change [5]: -0.002
log2 fold change [6]: 0.009
log2 fold change [7]: -0.333
log2 fold change [8]: 0.119
log2 fold change [9]: 0.069

HSPA8 (UniProt E9PN89)
log2 fold change [1]: -0.158
log2 fold change [3]: -0.261
log2 fold change [10]: -0.144
log2 fold change [4]: -0.019
log2 fold change [5]: -0.276
log2 fold change [6]: -0.507
log2 fold change [7]: -0.689
log2 fold change [8]: 0.182
log2 fold change [9]: 0.03

GSTT1 (UniProt P30711)
log2 fold change [2]: -0.004
log2 fold change [3]: 0.011
log2 fold change [10]: 0.101
log2 fold change [4]: -0.062
log2 fold change [5]: 0.064
log2 fold change [6]: -0.063
log2 fold change [7]: 0.081
log2 fold change [8]: 0.009
log2 fold change [9]: -0.018

GTPBP6 (UniProt O43824)
log2 fold change [1]: 0.038
log2 fold change [2]: 0.014
log2 fold change [10]: -0.042
log2 fold change [4]: -0.037
log2 fold change [5]: 0.015
log2 fold change [7]: 0.006
log2 fold change [8]: -0.062
log2 fold change [9]: -0.015

HNRNPK isoform 3 (UniProt P61978)
log2 fold change [1]: -0.015
log2 fold change [2]: 0.027
log2 fold change [10]: 0.066
log2 fold change [4]: 0.085
log2 fold change [5]: -0.066
log2 fold change [7]: -0.067
log2 fold change [8]: 0.062
log2 fold change [9]: -0.136

HAUS4 (UniProt Q9H6D7)
UniProt Q9H6D7, sequence (Q9H6D7 whole entry, looked up): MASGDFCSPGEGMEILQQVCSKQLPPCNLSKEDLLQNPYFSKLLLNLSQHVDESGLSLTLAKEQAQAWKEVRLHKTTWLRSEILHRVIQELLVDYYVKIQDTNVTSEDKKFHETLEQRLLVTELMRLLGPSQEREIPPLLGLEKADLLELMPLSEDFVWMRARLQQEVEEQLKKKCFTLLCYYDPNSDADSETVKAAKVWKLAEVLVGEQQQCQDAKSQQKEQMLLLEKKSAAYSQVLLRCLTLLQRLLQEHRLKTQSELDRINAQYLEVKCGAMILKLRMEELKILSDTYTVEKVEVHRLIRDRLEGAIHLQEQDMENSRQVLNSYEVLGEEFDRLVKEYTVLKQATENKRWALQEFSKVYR
log2 fold change [1]: -0.143
log2 fold change [2]: 0.003
log2 fold change [3]: 0.084
log2 fold change [4]: -0.061
log2 fold change [5]: -0.049
log2 fold change [6]: 0.012
log2 fold change [7]: -0.269
log2 fold change [8]: 0.08
log2 fold change [9]: -0.16

FRA10AC1 isoform 3 (UniProt Q70Z53)
log2 fold change [1]: -0.068
log2 fold change [3]: 0.04
log2 fold change [10]: 0.041
log2 fold change [4]: -0.096
log2 fold change [5]: 0.104
log2 fold change [6]: 0.001
log2 fold change [7]: -0.001
log2 fold change [8]: 0.052
log2 fold change [9]: -0.002

GBE1 (UniProt Q04446)
UniProt Q04446, sequence (Q04446 whole entry, looked up): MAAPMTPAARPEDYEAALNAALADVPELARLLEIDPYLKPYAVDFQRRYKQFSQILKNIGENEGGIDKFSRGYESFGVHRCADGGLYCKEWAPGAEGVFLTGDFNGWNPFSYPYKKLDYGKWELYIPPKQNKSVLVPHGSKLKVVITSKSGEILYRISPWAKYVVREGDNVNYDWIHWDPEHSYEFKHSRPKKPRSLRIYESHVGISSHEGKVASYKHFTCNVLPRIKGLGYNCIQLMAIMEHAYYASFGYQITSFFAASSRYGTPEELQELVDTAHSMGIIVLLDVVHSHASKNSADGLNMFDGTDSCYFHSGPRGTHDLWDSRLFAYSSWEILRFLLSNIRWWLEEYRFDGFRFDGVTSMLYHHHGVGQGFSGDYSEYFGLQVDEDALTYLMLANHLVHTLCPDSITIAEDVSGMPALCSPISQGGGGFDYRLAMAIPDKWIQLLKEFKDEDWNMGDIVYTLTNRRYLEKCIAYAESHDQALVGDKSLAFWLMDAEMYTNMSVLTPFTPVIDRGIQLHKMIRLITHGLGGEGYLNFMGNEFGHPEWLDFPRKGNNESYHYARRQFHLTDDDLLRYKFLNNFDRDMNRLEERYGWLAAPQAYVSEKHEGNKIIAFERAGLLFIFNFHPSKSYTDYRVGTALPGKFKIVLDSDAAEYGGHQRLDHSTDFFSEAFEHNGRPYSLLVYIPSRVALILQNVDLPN
log2 fold change [2]: 0.08
log2 fold change [3]: 0.128
log2 fold change [10]: 0.014
log2 fold change [4]: 0
log2 fold change [5]: 0.162
log2 fold change [6]: 0.065
log2 fold change [7]: 0.005
log2 fold change [8]: 0.038
log2 fold change [9]: 0.109

GREB1 (UniProt Q4ZG55)
log2 fold change [1]: -0.003
log2 fold change [10]: -0.338
log2 fold change [4]: 0.755 (active)
log2 fold change [5]: 0.047
log2 fold change [8]: 0.294

IFNGR1 (UniProt P15260)
log2 fold change [1]: -0.246
log2 fold change [2]: 0.048
log2 fold change [3]: -0.056
log2 fold change [4]: 0.743 (active)
log2 fold change [5]: -0.124
log2 fold change [6]: -0.181
log2 fold change [7]: -0.174
log2 fold change [8]: 0.281
log2 fold change [9]: 0.028

FUNDC1 (UniProt Q8IVP5)
log2 fold change [1]: 0.007
log2 fold change [3]: 0.118
log2 fold change [6]: -0.013
log2 fold change [7]: -0.285
log2 fold change [9]: 0.052

FBXO9 (UniProt Q9UK97)
UniProt Q9UK97, sequence (Q9UK97 whole entry, looked up): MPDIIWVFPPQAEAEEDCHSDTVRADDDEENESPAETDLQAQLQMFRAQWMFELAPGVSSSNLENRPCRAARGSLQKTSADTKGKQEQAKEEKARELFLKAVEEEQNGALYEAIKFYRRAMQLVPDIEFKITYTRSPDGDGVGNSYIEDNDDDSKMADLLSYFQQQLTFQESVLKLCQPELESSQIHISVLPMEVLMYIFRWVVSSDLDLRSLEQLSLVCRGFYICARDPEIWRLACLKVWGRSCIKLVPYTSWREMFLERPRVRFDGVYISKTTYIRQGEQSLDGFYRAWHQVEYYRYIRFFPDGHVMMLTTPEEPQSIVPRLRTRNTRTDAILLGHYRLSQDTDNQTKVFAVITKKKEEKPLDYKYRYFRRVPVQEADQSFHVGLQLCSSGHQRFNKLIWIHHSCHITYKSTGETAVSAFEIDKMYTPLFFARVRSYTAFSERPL
log2 fold change [2]: 0.009
log2 fold change [3]: 0.064
log2 fold change [10]: -0.025
log2 fold change [5]: 0
log2 fold change [6]: 0.061
log2 fold change [7]: 0.052
log2 fold change [8]: 0.111
log2 fold change [9]: 0.117

HDAC10 (UniProt Q969S8)
log2 fold change [2]: 0.027
log2 fold change [3]: -0.001
log2 fold change [5]: 0.231
log2 fold change [6]: 0.046
log2 fold change [7]: 0.056
log2 fold change [8]: 0.153
log2 fold change [9]: -0.117

GOLGA6B (UniProt A6NDN3)
log2 fold change [1]: -0.035
log2 fold change [10]: 0.033
log2 fold change [4]: -0.099
log2 fold change [5]: 0.882 (active)
log2 fold change [7]: -0.113
log2 fold change [8]: 0.002
log2 fold change [9]: 0.011

GTF3A (UniProt Q92664)
log2 fold change [1]: 0.074
log2 fold change [3]: 0.09
log2 fold change [10]: 0.125
log2 fold change [4]: -0.054
log2 fold change [5]: -0.075
log2 fold change [6]: 0.078
log2 fold change [7]: -0.035
log2 fold change [8]: -0.048
log2 fold change [9]: -0.053

GNL3 (UniProt Q9BVP2)
log2 fold change [1]: 0.002
log2 fold change [4]: 0.491 (active)
log2 fold change [5]: -0.12
log2 fold change [7]: -0.307
log2 fold change [9]: 0.079

GPNMB (UniProt Q14956)
log2 fold change [4]: 1.64 (active)
log2 fold change [8]: 0.671

HDAC1 (UniProt Q13547)
log2 fold change [1]: -0.11
log2 fold change [2]: -0.039
log2 fold change [3]: 0.051
log2 fold change [10]: 0.034
log2 fold change [4]: 1.45 (active)
log2 fold change [5]: 0.051
log2 fold change [6]: 0.14
log2 fold change [7]: -0.118
log2 fold change [9]: 0.024

HBZ, A0A494C057
log2 fold change [7]: 0.051
log2 fold change [8]: 0.109
log2 fold change [9]: 0.013

GOLGA8R (UniProt I6L899)
UniProt I6L899, sequence (I6L899 whole entry, looked up): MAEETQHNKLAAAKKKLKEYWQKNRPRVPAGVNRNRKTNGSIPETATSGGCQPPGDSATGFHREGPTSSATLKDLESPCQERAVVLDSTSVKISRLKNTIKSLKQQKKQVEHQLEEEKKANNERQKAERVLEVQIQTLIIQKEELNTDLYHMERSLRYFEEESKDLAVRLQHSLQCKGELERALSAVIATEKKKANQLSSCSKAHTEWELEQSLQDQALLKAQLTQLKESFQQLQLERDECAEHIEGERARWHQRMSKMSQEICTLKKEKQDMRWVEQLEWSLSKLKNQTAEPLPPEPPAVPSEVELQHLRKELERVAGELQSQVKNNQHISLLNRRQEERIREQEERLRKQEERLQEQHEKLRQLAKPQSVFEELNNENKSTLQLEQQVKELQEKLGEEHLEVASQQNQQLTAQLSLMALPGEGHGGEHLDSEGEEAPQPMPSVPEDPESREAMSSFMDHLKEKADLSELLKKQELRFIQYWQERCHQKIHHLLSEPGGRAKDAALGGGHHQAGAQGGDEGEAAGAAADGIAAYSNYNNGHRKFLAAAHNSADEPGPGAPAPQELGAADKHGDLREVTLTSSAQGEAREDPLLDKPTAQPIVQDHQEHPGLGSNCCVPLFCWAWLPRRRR
log2 fold change [2]: -0.037
log2 fold change [3]: 0.041
log2 fold change [10]: -0.205
log2 fold change [5]: 0.06
log2 fold change [6]: -0.086
log2 fold change [8]: 0.223
log2 fold change [9]: 0.048

GID4 (UniProt Q8IVV7)
UniProt Q8IVV7, sequence (Q8IVV7 whole entry, looked up): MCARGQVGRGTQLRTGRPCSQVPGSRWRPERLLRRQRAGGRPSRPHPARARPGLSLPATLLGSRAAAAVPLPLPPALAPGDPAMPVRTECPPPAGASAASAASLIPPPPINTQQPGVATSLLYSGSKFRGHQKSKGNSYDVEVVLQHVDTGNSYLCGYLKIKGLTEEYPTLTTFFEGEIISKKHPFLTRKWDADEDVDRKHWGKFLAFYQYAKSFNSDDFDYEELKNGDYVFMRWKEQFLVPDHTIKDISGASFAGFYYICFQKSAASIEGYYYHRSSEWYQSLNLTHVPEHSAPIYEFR
log2 fold change [1]: 0.028
log2 fold change [2]: 0.003
log2 fold change [3]: -0.07
log2 fold change [4]: 0.058
log2 fold change [5]: -0.181
log2 fold change [6]: -0.271 (active)
log2 fold change [7]: -0.035
log2 fold change [8]: -0.03
log2 fold change [9]: -0.1

IDH3A isoform 2 (UniProt P50213)
UniProt P50213, sequence (P50213 whole entry, looked up): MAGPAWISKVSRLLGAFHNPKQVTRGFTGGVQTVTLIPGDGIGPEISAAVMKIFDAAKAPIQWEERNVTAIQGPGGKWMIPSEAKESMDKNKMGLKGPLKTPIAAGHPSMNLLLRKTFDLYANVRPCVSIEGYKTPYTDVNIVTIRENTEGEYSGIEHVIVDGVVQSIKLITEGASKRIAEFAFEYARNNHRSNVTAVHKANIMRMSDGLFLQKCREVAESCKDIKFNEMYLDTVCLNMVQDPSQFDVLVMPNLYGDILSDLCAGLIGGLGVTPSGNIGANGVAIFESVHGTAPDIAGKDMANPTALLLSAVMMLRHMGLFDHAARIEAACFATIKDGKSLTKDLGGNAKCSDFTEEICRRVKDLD
log2 fold change [10]: -0.083
log2 fold change [8]: 0.175
log2 fold change [9]: -0.012

GBA2 (UniProt Q9HCG7)
UniProt Q9HCG7, sequence (Q9HCG7 whole entry, looked up): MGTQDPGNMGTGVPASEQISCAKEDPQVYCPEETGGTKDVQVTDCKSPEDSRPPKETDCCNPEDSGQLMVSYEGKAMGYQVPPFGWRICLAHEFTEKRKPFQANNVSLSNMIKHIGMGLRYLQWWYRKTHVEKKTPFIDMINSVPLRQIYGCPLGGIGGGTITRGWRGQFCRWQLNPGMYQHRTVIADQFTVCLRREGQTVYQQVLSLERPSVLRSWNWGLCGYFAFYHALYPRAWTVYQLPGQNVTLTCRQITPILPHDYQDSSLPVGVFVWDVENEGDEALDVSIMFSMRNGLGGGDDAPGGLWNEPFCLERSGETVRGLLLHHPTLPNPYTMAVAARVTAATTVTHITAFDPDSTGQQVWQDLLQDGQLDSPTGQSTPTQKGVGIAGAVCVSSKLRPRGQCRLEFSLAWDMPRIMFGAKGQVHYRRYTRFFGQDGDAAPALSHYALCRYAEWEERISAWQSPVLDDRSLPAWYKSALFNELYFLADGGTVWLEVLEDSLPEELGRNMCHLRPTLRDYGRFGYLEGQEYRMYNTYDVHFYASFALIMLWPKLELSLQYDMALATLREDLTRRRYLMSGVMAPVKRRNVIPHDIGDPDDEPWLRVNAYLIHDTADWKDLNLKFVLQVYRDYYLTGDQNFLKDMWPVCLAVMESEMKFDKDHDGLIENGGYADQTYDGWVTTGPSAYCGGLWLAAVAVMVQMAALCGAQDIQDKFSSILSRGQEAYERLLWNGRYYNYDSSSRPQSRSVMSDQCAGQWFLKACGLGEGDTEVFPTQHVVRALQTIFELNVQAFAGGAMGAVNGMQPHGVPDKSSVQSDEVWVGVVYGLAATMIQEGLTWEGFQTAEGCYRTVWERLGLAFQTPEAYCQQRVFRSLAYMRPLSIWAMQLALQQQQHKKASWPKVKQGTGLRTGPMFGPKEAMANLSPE
log2 fold change [1]: -0.079
log2 fold change [3]: -0.043
log2 fold change [10]: 0
log2 fold change [4]: 0.051
log2 fold change [5]: 0
log2 fold change [6]: -0.032
log2 fold change [7]: -0.076
log2 fold change [8]: -0.02
log2 fold change [9]: 0.008

FUT8 (UniProt Q9BYC5)
log2 fold change [1]: -0.05
log2 fold change [2]: -0.047
log2 fold change [10]: 0.037
log2 fold change [4]: 0.064
log2 fold change [5]: -0.417
log2 fold change [7]: 0.048
log2 fold change [8]: -0.048
log2 fold change [9]: -0.014

HNRNPUL1 (UniProt M0R247)
log2 fold change [1]: -0.059
log2 fold change [3]: -0.148
log2 fold change [10]: -0.075
log2 fold change [6]: -0.15
log2 fold change [8]: 0.001

HS1BP3 (UniProt Q53T59)
log2 fold change [1]: 0.023
log2 fold change [2]: -0.045
log2 fold change [3]: -0.109
log2 fold change [10]: -0.046
log2 fold change [4]: 0.052
log2 fold change [5]: 0.132
log2 fold change [6]: 0.021
log2 fold change [8]: 0.111
log2 fold change [9]: 0.047

FASTKD1 (UniProt Q53R41)
UniProt Q53R41, sequence (Q53R41 whole entry, looked up): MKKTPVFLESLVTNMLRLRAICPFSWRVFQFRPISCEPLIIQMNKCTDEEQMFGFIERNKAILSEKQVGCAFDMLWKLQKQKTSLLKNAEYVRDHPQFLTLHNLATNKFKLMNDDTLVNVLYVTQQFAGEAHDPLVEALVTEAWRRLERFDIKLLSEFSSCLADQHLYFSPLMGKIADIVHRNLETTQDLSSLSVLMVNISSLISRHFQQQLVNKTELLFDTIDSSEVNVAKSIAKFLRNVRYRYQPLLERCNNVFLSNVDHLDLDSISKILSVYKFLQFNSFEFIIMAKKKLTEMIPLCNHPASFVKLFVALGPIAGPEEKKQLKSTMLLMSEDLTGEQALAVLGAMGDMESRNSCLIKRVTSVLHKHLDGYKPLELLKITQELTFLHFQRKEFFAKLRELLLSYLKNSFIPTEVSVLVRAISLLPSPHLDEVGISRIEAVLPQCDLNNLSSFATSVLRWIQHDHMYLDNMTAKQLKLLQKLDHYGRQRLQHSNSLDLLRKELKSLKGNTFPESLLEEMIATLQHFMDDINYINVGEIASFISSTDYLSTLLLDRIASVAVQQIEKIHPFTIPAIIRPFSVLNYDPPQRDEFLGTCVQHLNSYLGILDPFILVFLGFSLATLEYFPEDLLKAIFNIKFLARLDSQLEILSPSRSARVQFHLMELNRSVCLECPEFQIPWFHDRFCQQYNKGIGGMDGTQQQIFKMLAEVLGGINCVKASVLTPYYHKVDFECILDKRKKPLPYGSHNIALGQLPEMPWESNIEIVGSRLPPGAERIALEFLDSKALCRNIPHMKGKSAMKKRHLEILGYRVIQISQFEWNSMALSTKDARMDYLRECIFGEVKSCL
log2 fold change [1]: -0.066
log2 fold change [2]: -0.138
log2 fold change [10]: 0.017
log2 fold change [4]: 0.013
log2 fold change [5]: 0.065
log2 fold change [8]: 0.156
log2 fold change [9]: 0.096

FGG (UniProt P02679)
log2 fold change [2]: 0.067
log2 fold change [3]: -0.093
log2 fold change [6]: -0.214

FIZ1 (UniProt Q96SL8)
log2 fold change [1]: -0.164
log2 fold change [10]: -0.047
log2 fold change [4]: 0.102
log2 fold change [5]: 0.13
log2 fold change [7]: -0.022
